According to the supplement of paper PMC11732987, “Enantioselective OTUD7B fragment discovery through chemoproteomics screening and high-throughput optimisation” (Communications Chemistry, 2025):

Key:
Test in all cases: log2 ratio of Biotin-Ahx-Ub-VS probe labelling (fragment/DMSO); higher = less target engagement (more negative = stronger competition), active = hit call of the paper (q ≤ 0.05, log2 ratio ≤ -1)
Conditions in all cases: compound concentration: 200 uM; treatment time: 3 h
OTUD6B = molecular target: T1, OTUD6B (UniProt Q8N6M0)
T1 sequence (whole entry): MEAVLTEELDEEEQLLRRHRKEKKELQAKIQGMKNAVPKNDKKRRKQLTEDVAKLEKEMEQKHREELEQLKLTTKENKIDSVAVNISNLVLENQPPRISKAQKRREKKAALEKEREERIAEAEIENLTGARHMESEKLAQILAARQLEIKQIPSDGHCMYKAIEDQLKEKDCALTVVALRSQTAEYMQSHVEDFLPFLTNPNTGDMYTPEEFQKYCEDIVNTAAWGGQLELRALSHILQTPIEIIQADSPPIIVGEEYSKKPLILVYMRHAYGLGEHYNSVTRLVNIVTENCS
In short: (§1)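 HEK293T lysate (495 µg per sample, in Tris/CHAPS/IGEPAL buffer with protease inhibitors) was exposed in triplicate for 3 h to fragment at 200 µM or to vehicle, then to Biotin-Ahx-Ub-VS at 0.5 µM final for 1 h. Labelled DUBs were enriched on NeutrAvidin, digested with LysC and trypsin, and analysed by diaPASEF LC-MS/MS. Spectronaut label-free quantities were normalised to the global median, and values are average log2 ratios of fragment over vehicle from an unpaired t-test. Only proteins with ≥2 unique peptides were used.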

OTUD7B = molecular target: T2, OTUD7B (UniProt Q6GQQ9)
T2 sequence (whole entry): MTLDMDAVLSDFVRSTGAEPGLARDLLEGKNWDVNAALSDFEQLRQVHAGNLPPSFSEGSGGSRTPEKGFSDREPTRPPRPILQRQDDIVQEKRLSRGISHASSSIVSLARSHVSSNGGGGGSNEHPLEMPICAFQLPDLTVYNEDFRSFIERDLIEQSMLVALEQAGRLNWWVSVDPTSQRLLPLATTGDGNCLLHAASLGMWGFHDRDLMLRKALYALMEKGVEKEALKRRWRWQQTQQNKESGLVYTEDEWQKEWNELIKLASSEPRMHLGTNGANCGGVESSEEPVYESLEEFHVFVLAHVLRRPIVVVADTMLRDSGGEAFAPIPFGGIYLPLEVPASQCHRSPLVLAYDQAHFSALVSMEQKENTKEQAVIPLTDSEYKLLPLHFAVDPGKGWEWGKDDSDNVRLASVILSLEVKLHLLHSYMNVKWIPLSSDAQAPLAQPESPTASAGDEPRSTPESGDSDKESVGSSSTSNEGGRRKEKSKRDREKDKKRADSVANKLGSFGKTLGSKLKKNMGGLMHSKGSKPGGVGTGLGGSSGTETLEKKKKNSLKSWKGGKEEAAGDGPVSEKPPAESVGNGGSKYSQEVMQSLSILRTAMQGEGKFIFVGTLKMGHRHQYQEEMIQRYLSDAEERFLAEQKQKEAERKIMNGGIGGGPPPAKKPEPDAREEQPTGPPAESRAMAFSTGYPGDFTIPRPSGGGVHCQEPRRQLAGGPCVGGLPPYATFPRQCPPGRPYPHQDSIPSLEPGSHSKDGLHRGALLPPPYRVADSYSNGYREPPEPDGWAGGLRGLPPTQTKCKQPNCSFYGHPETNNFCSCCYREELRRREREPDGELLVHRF
In short: as §1

PRPF8 = PRPF8 (UniProt Q6P2Q9)
In short: as §1

PSMD7 = molecular target: T3, PSMD7 (UniProt P51665)
T3 sequence (whole entry): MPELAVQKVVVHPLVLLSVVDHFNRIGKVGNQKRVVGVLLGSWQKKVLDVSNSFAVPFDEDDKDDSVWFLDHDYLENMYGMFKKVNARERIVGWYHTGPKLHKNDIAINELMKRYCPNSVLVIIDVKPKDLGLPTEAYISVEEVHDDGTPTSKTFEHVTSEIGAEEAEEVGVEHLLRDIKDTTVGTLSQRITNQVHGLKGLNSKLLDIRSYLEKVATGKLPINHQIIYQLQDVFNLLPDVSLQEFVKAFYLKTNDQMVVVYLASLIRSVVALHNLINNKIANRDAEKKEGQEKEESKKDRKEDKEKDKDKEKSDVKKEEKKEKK
In short: as §1

UCHL1 = UCHL1 (UniProt P09936)
UCHL1, sequence (P09936 whole entry, looked up): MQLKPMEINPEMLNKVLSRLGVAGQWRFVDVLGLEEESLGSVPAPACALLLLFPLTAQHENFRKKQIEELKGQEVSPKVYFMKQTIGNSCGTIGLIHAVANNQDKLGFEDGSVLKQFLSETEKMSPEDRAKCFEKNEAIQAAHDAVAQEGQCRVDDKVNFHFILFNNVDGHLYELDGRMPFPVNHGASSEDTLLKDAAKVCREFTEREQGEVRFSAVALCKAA
In short: as §1

UCHL3 = molecular target: T4, UCHL3 (UniProt P15374)
T4 sequence (whole entry): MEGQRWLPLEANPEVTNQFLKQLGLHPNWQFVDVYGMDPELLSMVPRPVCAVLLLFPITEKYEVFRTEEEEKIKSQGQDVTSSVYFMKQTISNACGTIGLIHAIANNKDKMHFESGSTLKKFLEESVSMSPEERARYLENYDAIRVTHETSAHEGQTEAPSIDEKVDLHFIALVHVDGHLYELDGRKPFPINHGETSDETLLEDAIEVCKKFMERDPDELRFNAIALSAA
In short: as §1

UCHL5 = molecular target: T5, UCHL5 (UniProt Q9Y5K5)
T5 sequence (whole entry): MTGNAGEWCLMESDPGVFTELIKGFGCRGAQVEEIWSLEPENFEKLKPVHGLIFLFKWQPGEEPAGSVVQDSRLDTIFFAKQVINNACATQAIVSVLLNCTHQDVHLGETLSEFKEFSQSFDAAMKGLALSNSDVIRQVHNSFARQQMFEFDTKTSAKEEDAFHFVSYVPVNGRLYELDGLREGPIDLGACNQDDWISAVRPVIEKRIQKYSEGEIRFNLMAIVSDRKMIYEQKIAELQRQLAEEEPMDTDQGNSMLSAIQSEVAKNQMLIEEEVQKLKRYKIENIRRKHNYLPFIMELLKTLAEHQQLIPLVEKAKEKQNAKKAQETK
In short: as §1

USP10 = USP10 (UniProt Q14694)
USP10, sequence (Q14694 whole entry): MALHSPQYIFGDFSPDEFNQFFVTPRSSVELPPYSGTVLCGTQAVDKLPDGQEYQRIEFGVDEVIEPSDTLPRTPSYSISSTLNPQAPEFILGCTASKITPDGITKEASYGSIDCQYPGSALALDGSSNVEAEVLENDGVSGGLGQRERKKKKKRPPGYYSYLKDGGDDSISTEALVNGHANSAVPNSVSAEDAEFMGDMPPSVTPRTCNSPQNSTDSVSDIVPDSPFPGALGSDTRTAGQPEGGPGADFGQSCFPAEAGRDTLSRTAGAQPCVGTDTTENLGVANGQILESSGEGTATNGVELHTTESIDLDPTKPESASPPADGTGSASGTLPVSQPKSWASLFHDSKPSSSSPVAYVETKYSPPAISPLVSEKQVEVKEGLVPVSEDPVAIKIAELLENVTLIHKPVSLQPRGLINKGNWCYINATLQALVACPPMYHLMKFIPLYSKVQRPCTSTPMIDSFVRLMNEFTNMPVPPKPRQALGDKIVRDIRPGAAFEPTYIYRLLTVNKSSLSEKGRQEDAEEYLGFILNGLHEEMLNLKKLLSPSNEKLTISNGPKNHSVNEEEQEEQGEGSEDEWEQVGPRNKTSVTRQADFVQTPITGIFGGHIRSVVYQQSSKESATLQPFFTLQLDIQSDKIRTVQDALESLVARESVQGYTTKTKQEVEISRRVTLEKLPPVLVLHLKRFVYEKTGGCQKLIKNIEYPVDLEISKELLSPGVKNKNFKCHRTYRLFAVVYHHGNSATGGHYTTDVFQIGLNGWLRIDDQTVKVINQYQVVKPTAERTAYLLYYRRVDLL
In short: as §1

USP15 = molecular target: T6, USP15 (UniProt Q9Y4E8)
T6 sequence (whole entry): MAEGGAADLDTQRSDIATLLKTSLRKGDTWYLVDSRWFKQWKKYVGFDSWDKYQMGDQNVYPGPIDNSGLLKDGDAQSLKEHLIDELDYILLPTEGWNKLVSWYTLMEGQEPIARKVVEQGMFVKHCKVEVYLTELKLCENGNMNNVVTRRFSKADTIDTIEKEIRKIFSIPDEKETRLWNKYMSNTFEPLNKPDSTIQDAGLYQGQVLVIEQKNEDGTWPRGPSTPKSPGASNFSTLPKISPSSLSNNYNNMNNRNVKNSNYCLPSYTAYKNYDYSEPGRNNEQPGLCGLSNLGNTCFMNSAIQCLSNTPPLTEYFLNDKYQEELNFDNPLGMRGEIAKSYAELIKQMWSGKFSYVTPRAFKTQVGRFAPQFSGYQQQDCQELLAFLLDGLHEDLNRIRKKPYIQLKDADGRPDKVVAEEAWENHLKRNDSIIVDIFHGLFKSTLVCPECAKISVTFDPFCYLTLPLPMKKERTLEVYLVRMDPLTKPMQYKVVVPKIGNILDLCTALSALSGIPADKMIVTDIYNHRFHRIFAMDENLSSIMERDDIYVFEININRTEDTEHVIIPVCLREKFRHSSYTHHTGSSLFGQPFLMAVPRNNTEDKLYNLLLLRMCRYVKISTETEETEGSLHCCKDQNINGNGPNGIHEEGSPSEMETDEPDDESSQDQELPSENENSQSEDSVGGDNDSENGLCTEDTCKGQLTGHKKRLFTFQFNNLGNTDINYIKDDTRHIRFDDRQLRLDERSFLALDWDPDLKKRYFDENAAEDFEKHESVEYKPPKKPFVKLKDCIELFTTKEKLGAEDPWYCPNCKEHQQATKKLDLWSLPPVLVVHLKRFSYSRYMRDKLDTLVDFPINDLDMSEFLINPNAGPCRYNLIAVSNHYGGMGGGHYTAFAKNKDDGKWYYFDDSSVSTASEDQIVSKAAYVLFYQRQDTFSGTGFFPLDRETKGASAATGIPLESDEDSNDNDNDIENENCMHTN
In short: as §1

USP16 = USP16 (UniProt Q9Y5T5)
USP16, sequence (Q9Y5T5 whole entry, looked up): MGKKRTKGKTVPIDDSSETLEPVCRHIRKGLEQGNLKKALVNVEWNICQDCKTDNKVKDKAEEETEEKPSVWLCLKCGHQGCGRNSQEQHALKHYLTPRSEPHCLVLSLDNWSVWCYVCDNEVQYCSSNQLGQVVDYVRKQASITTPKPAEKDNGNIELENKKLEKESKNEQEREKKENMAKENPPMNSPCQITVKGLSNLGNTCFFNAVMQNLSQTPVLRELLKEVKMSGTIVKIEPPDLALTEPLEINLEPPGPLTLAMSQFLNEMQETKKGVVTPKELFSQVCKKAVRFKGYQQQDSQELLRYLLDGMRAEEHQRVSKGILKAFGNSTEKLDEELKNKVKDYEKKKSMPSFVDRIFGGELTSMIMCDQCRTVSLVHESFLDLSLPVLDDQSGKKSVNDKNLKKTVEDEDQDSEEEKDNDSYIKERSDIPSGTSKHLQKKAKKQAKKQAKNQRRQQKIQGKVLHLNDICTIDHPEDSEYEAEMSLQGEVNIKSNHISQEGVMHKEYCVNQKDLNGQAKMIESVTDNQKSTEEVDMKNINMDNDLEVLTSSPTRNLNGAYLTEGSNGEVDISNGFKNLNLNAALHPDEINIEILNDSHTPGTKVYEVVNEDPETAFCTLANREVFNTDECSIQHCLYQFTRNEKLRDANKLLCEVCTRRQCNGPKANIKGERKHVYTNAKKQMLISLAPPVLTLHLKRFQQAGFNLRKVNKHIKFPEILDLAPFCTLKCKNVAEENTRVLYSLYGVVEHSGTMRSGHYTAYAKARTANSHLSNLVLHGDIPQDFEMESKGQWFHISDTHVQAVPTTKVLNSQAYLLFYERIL
In short: as §1

Measured: log2 ratio of Biotin-Ahx-Ub-VS probe labelling

O=C(CCl)N1CCC(O)(Cc2ccc(F)cc2)C1 (stereo not given)
active: UCHL1 -1.12
inactive: OTUD6B 0.0617 | OTUD7B -0.082 | PRPF8 -0.0432 | PSMD7 -0.209 | UCHL3 0.0281 | UCHL5 0.116 | USP10 -0.309 | USP15 -0.149 | USP16 0.246
